The results in this text go back to publication PMC4336329 (PLoS ONE, 2015).

Hit rate of the full screen: of about 310,000 compounds, about 2,200 (0.71%) showed an effect of 50% or more. Effects have a minus sign here. The entries come from a sample that favours strong results as a whole.

Sequence of human ether-à-go-go-related gene (hERG) potassium channel (Q12809 whole entry, looked up): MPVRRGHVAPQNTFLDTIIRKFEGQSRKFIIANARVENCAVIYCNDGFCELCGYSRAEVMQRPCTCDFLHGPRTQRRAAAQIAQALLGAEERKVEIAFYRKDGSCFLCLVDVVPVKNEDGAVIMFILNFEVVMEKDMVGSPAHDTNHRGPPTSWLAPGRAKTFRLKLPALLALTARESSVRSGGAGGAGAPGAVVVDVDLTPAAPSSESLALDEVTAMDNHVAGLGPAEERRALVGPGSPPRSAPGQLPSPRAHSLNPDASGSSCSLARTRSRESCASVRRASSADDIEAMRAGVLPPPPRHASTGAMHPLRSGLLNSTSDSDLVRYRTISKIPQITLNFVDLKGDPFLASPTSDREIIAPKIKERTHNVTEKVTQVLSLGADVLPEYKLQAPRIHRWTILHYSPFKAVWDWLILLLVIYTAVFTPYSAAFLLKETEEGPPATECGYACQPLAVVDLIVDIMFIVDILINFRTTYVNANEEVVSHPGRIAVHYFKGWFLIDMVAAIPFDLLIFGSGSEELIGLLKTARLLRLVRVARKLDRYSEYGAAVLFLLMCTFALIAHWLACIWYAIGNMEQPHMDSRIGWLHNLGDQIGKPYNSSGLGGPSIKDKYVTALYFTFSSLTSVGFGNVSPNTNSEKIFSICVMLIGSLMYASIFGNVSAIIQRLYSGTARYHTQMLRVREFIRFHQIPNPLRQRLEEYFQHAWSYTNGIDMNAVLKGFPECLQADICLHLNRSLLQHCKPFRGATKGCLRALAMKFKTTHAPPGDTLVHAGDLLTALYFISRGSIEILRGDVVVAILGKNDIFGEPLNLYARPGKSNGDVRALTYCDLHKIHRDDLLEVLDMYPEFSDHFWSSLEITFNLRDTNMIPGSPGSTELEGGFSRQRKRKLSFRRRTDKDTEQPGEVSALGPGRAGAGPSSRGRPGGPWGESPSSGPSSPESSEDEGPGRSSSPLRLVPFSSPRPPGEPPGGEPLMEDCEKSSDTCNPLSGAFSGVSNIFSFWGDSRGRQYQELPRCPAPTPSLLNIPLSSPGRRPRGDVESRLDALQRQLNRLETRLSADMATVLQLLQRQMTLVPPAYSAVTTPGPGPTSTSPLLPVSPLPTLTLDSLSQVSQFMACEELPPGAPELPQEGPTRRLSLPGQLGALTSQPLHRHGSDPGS

This experiment has as its target human ether-à-go-go-related gene (hERG) potassium channel (human, UniProt Q12809). Kind of experiment: primary screen, population patch clamp on CHO cells stably expressing hERG; higher = less effect of the substance.
As to `C=C(C)Cn1c(SCC#N)nc2ccccc2c1=O`, the “hERG current change (%, negative = inhibition) at 1uM” value was determined as 3.85%.

On to `COc1cc(S(=O)(=O)N2CCOCC2)ccc1NC(=O)c1cc2c(s1)CCC2`, for which the “hERG current change (%, negative = inhibition) at 1uM” value is on record as 3.78%.

In the case of `Cc1cccc(-c2nnc(SCc3ccc(C#N)cc3)n2Cc2ccco2)c1`, the “hERG current change (%, negative = inhibition) at 1uM” value is on record as -44%.

On to `CN1CCN(c2ccc(NC(=O)c3ccc([N+](=O)[O-])o3)cc2Cl)CC1`, for which the “hERG current change (%, negative = inhibition) at 1uM” value is on record as -13.7%.

Consider `CCOc1ccc(NC(=O)CN2CCN(CC(=O)Nc3ccc(C(N)=O)cc3)CC2)cc1`, for which the “hERG current change (%, negative = inhibition) at 1uM” value is on record as -36.9%.

As to `Cc1cc2oc3c(c(=O)c2cc1C)C(c1ccc(C(C)C)cc1)N(CCCN1CCOCC1)C3=O` (centres unmarked), the “hERG current change (%, negative = inhibition) at 1uM” value is on record as 13%.

For `Cc1cccc(NC(=O)NC2CC3CCC(C2)N3Cc2ccco2)c1` (centres unmarked), the “hERG current change (%, negative = inhibition) at 1uM” value came to -8.04%.

For the compound `O=c1c2ccccc2[nH]c(=S)n1CCCN1CCC(Cc2ccccc2)CC1`, the “hERG current change (%, negative = inhibition) at 1uM” value is reported as -52%.

For `COC(=O)c1[nH]c2ccccc2c1NC(=O)CN1CCN(C/C=C/c2ccccc2)CC1`, the “hERG current change (%, negative = inhibition) at 1uM” value is given as -84.4%.

Turning to `COc1ccc(CNC(=O)C2(CC3CC(c4ccccc4)=NO3)CCN(C(=O)Cc3ccc(F)cc3)CC2)cc1` (centres unmarked), the “hERG current change (%, negative = inhibition) at 1uM” value turned out to be 12.8%.

For `COc1ccc(C(=O)N2CCC(C(=O)c3c(C)cc(C)cc3C)CC2)cc1`, the “hERG current change (%, negative = inhibition) at 1uM” value was found to be -8.27%.

On to `Cc1cc(C(=O)N/N=C/c2cccc(Cl)c2Cl)no1`, for which the “hERG current change (%, negative = inhibition) at 1uM” value stood at 3.36%.

`Cc1cc(C)n2c(Br)c(CSc3nc4ccccc4o3)nc2n1`: the “hERG current change (%, negative = inhibition) at 1uM” value was -53%.

Regarding `COc1ccc(CNC(=O)C2(CC3CC(c4ccccc4)=NO3)CCN(C(=O)CCCCCBr)CC2)cc1` (centres unmarked), the “hERG current change (%, negative = inhibition) at 1uM” value is -60.3%.

Consider `O=C(c1cc(-c2ccc(Cl)cc2)n(-c2ccc(Cl)cc2Cl)n1)N1CCOCC1`, for which the “hERG current change (%, negative = inhibition) at 1uM” value came out at -40.7%.

For the compound `O=C(NCCc1cccs1)C1CC(c2c(Cl)cccc2Cl)=NO1` (centres unmarked), the “hERG current change (%, negative = inhibition) at 1uM” value amounted to 10.6%.

`Cc1ccc(C(=O)Oc2ccc(Cl)c3cccnc23)cc1[N+](=O)[O-]`: the “hERG current change (%, negative = inhibition) at 1uM” value is reported as 15%.

`Cc1c(NC(=O)/C(C#N)=C/c2ccccc2)c(=O)n(-c2ccccc2)n1C`: the “hERG current change (%, negative = inhibition) at 1uM” value was 8.78%.

Regarding `S=c1[nH]nc(-c2ccc(Cl)cc2)n1-c1ccc2c(c1)OCCO2`, the “hERG current change (%, negative = inhibition) at 1uM” value turned out to be 7.4%.

Regarding `O=C(Nc1ccccc1N1CCCCC1)c1cccc([N+](=O)[O-])c1`, the “hERG current change (%, negative = inhibition) at 1uM” value was 9.68%.

On to `CCN1CCN(c2ccc(S(=O)(=O)N3CCCCC3)cc2NC(=O)/C=C/c2ccc([N+](=O)[O-])cc2)CC1`, for which the “hERG current change (%, negative = inhibition) at 1uM” value is given as 6.53%.

Consider `CCN(CC(=O)Nc1ccc(OC(F)F)cc1)C1CCCCC1`, for which the “hERG current change (%, negative = inhibition) at 1uM” value is -61.6%.

For the compound `CCCCN(CC)CCCNC(=O)c1cn(C)c2ccc(S(=O)(=O)N(C)C3CCCCC3)cc2c1=O`, the “hERG current change (%, negative = inhibition) at 1uM” value is reported as -66.6%.

For `Cc1cc(NCCN2CCOCC2)c2ccc3ccccc3c2n1`, the “hERG current change (%, negative = inhibition) at 1uM” value is listed as -58.3%.

In the case of `O=C1CCC(/C=C/c2ccccc2)=NN1Cc1ccc(Cl)c(Cl)c1`, the “hERG current change (%, negative = inhibition) at 1uM” value is 2.78%.

In the case of `Clc1cccc(OCc2nnc(-c3ccccc3Br)o2)c1`, the “hERG current change (%, negative = inhibition) at 1uM” value was found to be 9.74%.

As for `Cc1cccc(C)c1NC(=O)c1c[nH]c2ccccc12`, the “hERG current change (%, negative = inhibition) at 1uM” value is on record as 11.7%.

For the compound `CCCn1c(=N)n(CC(O)COc2cccc(C)c2)c2ccccc21.Cl` (centres unmarked), the “hERG current change (%, negative = inhibition) at 1uM” value is -60%.

In the case of `O=C(c1ccco1)N1CCN(C(=O)C2CC(c3ccccc3F)=NO2)CC1` (centres unmarked), the “hERG current change (%, negative = inhibition) at 1uM” value was 3.75%.

As for `CCOC(=O)C1CCN(C(C)C(=O)c2c(C)[nH]c3cc(C)ccc23)CC1` (centres unmarked), the “hERG current change (%, negative = inhibition) at 1uM” value is -66.9%.

Take `COc1ccc(OCCN2CCN(C(=O)c3ccc(OC)cc3)CC2)cc1`: the “hERG current change (%, negative = inhibition) at 1uM” value is -90.6%.

On to `CCOc1ccc(C(=S)N2CCOCC2)cc1`, for which the “hERG current change (%, negative = inhibition) at 1uM” value is listed as 5.79%.

Turning to `CCN1CCN(C(CNS(=O)(=O)c2ccc(Cl)cc2)c2cccnc2)CC1` (centres unmarked), the “hERG current change (%, negative = inhibition) at 1uM” value amounted to -10.6%.

As to `O=C(NCC(=O)N(c1ccccc1)C(C(=O)NCC1CCCO1)c1ccccc1)c1ccco1` (centres unmarked), the “hERG current change (%, negative = inhibition) at 1uM” value is 13.9%.

Consider `COc1cccc(NC(=S)NCc2cccnc2)c1`, for which the “hERG current change (%, negative = inhibition) at 1uM” value amounted to 11.1%.

As for `O=C1CCN(CCc2ccccc2)CCN1[C@H](COc1ccccc1)Cc1ccccc1`, the “hERG current change (%, negative = inhibition) at 1uM” value was -60.4%.

Regarding `CCCCOC(=O)C[N+](C)(C)CCOC1CC2CCC1(C)C2(C)C.[Br-]` (centres unmarked), the “hERG current change (%, negative = inhibition) at 1uM” value came out at -4.93%.

As for `c1ccc(Nc2nn[nH]n2)cc1`, the “hERG current change (%, negative = inhibition) at 1uM” value is on record as 10.1%.

On to `O=C(c1cccc([N+](=O)[O-])c1)N1CCN(c2ccc(Cl)cc2)CC1`, for which the “hERG current change (%, negative = inhibition) at 1uM” value was found to be 2.13%.

In the case of `COc1ccc(CNC(=O)C(C)Sc2nc3ccccc3c(=O)n2CCCN2CCOCC2)cc1` (centres unmarked), the “hERG current change (%, negative = inhibition) at 1uM” value was -95%.

Consider `Cc1ccc(CS(=O)(=O)Cc2ccc(C(=O)N3CCC4(CC3)OCCO4)o2)cc1`, for which the “hERG current change (%, negative = inhibition) at 1uM” value is given as -1.4%.

As for `CO/N=C(\Cn1ncc(NC2CCCCC2)c(Br)c1=O)c1ccc(Cl)cc1`, the “hERG current change (%, negative = inhibition) at 1uM” value is -1.74%.

With `CN(C)S(=O)(=O)c1ccc(C(=O)NCc2ccccn2)cc1`, the “hERG current change (%, negative = inhibition) at 1uM” value is recorded as 14.5%.

Regarding `CCOC(=O)C1=C(OCc2ccc(Cl)cc2)C2C=C(C)C=CC2N=C1` (centres unmarked), the “hERG current change (%, negative = inhibition) at 1uM” value turned out to be -18.1%.

Consider `CCOc1ccc(C(C)NC(=O)Cc2ccccc2)cc1OCC` (centres unmarked), for which the “hERG current change (%, negative = inhibition) at 1uM” value came to 10.8%.

Turning to `O=[N+]([O-])c1ccc(-n2nncc2-c2ccccc2)cc1`, the “hERG current change (%, negative = inhibition) at 1uM” value amounted to 0.0452%.

For the compound `COc1ccc(Cl)cc1NC(=O)NN1CCN(C)CC1`, the “hERG current change (%, negative = inhibition) at 1uM” value is reported as -7.68%.

Regarding `COc1ccc(CCNC(=O)CCn2c(=O)c3ccccc3n(CC(=O)NCC3CCCO3)c2=O)cc1OC` (centres unmarked), the “hERG current change (%, negative = inhibition) at 1uM” value amounted to 9.7%.

For `CC(C)(O)C#Cc1ccc(C(=O)NCc2ccccc2)s1`, the “hERG current change (%, negative = inhibition) at 1uM” value came to -2.9%.

Take `Cc1ccc(NC(=O)N(Cc2nc3ccccc3c(=O)[nH]2)Cc2cccs2)cc1`: the “hERG current change (%, negative = inhibition) at 1uM” value is on record as 5.74%.

For `CN1CCN(C(=O)/C(=C/c2ccc(F)cc2)NC(=O)c2ccccc2)CC1`, the “hERG current change (%, negative = inhibition) at 1uM” value was -80.8%.

As for `COCCCn1c(Cc2csc(Nc3cccc(Cl)c3)n2)nnc1SCC(=O)OC1CCCCC1`, the “hERG current change (%, negative = inhibition) at 1uM” value was -0.506%.

With `COc1ccccc1CNC(=O)C(NS(=O)(=O)c1ccc2c(c1)OCCO2)C(C)C` (centres unmarked), the “hERG current change (%, negative = inhibition) at 1uM” value is 6.69%.

In the case of `O=C(CN(Cc1ccccc1Cl)C(=O)CN1C(=O)CSc2ccccc21)NC1CC1`, the “hERG current change (%, negative = inhibition) at 1uM” value was -30.7%.

`COc1cccc(OC)c1C(=O)Nc1ccncc1`: the “hERG current change (%, negative = inhibition) at 1uM” value is 17.4%.

As for `CC(C)CCN1CCN(CC(c2ccccc2)c2ccccc2)CC1CCO` (centres unmarked), the “hERG current change (%, negative = inhibition) at 1uM” value is recorded as -81.9%.

In the case of `COC(=O)/C=C\C(=O)Nc1cccc([N+](=O)[O-])c1`, the “hERG current change (%, negative = inhibition) at 1uM” value stood at 8.24%.

With `COc1ccc(Cc2noc(CN3CCCN(C4Cc5ccccc5C4)CC3)n2)cc1OC`, the “hERG current change (%, negative = inhibition) at 1uM” value was -44.4%.

Turning to `COc1c(Cl)cc(Cl)cc1CNCCNCC(C)O.Cl` (centres unmarked), the “hERG current change (%, negative = inhibition) at 1uM” value is on record as 5.98%.

For the compound `CCCN1CCC(=O)N([C@H](CSc2ccccc2)c2ccccc2)CC1`, the “hERG current change (%, negative = inhibition) at 1uM” value was -82.2%.

`Cc1ccc(Cc2ccc(C(=O)NNC(N)=S)o2)cc1`: the “hERG current change (%, negative = inhibition) at 1uM” value was 3.74%.

As to `Br.CCOC(=O)c1c(CSC(=N)N)n(C)c2cc(Br)c(OC(C)=O)cc12`, the “hERG current change (%, negative = inhibition) at 1uM” value is listed as -36.7%.
